Results: PubChem BioAssay (NCI)
Compounds without any hit were thinned out: in the full panel of roughly 83,000, 20% have a hit.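 Step 1: grow cells in 96-well plates. Step 2: add test compound at a single concentration. Step 3: incubate 48 h. Step 4: record percent growth.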 Calls of active or inactive are those of the source. The calls were made as follows: active = growth percent below 10; inactive = the rest.

Each molecule was assayed on HL-60(TB) leukemia (assay: NCI-60 one-dose screen, 48 h (100 = growth as untreated, 0 = no growth, -100 = all killed)). Settings: 10 µM unless noted.

Row | SMILES | growth
1 | COc1cc(Nc2nc(NCCN)nc3cc[nH]c(=O)c23)cc(OC)c1 | 71.8% (inactive)
2 | O=C(CSc1ncc(-c2ccccc2)n1-c1ccccc1)Nc1ccc(-c2nc3ccccc3s2)cc1 | 100% (inactive)
3 | CC(C)=CC(=O)OC(=O)C=C(C)C | 104% (inactive)
4 | CCCCN(Cc1ccc(C(=O)NO)cc1)C(=O)Nc1ccc(OCCCCCCCCCn2cc(CCCCC(=O)N[C@H](C(=O)N3C[C@H](O)C[C@H]3C(=O)NCc3ccc(-c4scnc4C)cc3)C(C)(C)C)nn2)cc1 | 21.6% (inactive)
5 | N=C(N)/N=C(\CCc1nc2ccccc2[nH]1)c1nc2ccccc2[nH]1 | 118% (inactive)
6 | C=C(C)[C@@H]1CC[C@]2(C(=O)OC)CC[C@]3(C)[C@H](CC[C@@H]4[C@@](C)(CCc5nn[nH]n5)[C@H](C(=C)C)CC[C@]43C)[C@@H]12 | -11% [100 µM] (active)
7 | C=CCN1C(=O)/C(=c2\sc3n(c2=O)NC2C(N=3)N(CC)C(=O)N2CC)c2ccccc21 (stereo not given) | -12.6% (active)
8 | Cc1ccc2[nH]c(=S)[nH]c(=O)c2c1 | 105% (inactive)
9 | CCCCC(=O)Nc1c(C(=O)Nc2ccccc2)sc2nc3c(cc12)C(OC(=O)CCCC)CCC3 (stereo not given) | 99.3% (inactive)
10 | CC1C(=O)CCCC1=O | 118% (inactive)
11 | COc1cccc(/C=N\Nc2ccc([N+](=O)[O-])cn2)c1O | 57.5% (inactive)
12 | COC(=O)C1=C(C(=O)OC)C23C=C(C)C1C2=C(C)C1(CC1)[C@@](C)(O)C3=O (stereo not given in full) | 25.6% (inactive)
13 | O=S(=O)(NCCNc1cc(-c2c(-c3cccc(O)c3)nc3sccn23)ccn1)c1ccc(Cl)cc1 | 84.3% (inactive)
14 | O=c1ccc2cc3ccccc3cc2[nH]1 | 67.7% (inactive)
15 | CCOC(=O)c1nc(Nc2ccc(C(C)=O)cc2)sc1C | 95.5% (inactive)
16 | CCOC(=O)c1c(-c2ccc(O)cc2)c(C#N)c2c(C#N)c(N)nn2c1N | 22.5% (inactive)
17 | Cc1ccccc1N1C(c2ccccc2)=NNC12C=CC(=O)C=C2Cl (stereo not given) | 82.4% (inactive)
18 | CCCCCOc1ccc(/C=N/Nc2cc(C)nc3ccc(Cl)cc23)cc1 | 0.0681% (active)
19 | CCCc1cc(=O)n2c(C(=O)Nc3ccc(F)cc3)c(C(=O)Nc3ccc(F)cc3)sc2n1 | 106% [30 µM] (inactive)
20 | Oc1c(C(Nc2ccccc2)c2ccccc2)ccc2cccnc12 (stereo not given) | 15.7% (inactive)

Row | SMILES | growth
21 | N#C/C(=C\c1ccc(-c2ccc(F)cc2)o1)c1nc(-c2ccco2)cs1 | 98% (inactive)
22 | O=C1Nc2ccc(C(=O)O)cc2/C1=N/c1nnc(Sc2ccccc2)s1 | 96.4% (inactive)
23 | CCCC(O)Cn1ncc(C(=O)OCC)c1NC(=O)NCc1cccc(F)c1 (stereo not given) | 59.2% (inactive)
24 | COc1ccc(C2CC(c3cccc(Nc4ccnc5cc(Cl)ccc45)c3)=NN2C=O)cc1 (stereo not given) | -38.2% (active)
25 | Cc1cc(N2CCN(CCNc3ccnc4cc(Cl)ccc34)CC2)nc(N2CCOCC2)n1 | 44.8% (inactive)
26 | CN1CCN(Cc2ccc(NC(=O)c3cncc(C#Cc4cnc5cccnn45)c3)cc2C(F)(F)F)CC1 | -37.9% (active)
27 | CC(C)=CCNc1ncnc2c1ncn2C1OC(CO)C(O)C1O (stereo not given) | -40.7% [1 mM] (active)
28 | CCn1c(=O)n(C)c2c(=O)n(C)c(=O)n(C)c21 | 101% (inactive)
29 | COc1cc(C(=O)CCCl)ccc1O | 95.8% (inactive)
30 | CC(=O)c1ccc(Nc2nc(C(C)=O)c(C)s2)cc1 | 88% (inactive)
31 | COc1ccc(C2CC(c3ccc4ccccc4c3)=NN2/C=C2\SC(=S)N(NC(=O)Cc3ccccc3Nc3c(Cl)cccc3Cl)C2=O)cc1 (stereo not given) | -27.4% (active)
32 | COc1ccc(S(=O)(=O)N(Cc2ccc3c(n2)C=CC(C)(C)O3)C2CCC2)cc1OC | -13.5% (active)
33 | CCOC(=O)c1c(C)nc2c(c1N)C(=O)C(=O)N2CCc1ccc(OC)c(OC)c1 | 65.6% (inactive)
34 | CCCCCCCCCCCC(c1ccccc1)N(C)C (stereo not given) | 104% (inactive)
35 | N#Cc1cccc(C2C3=C(COC3=O)N(CCO)c3cc4c(cc32)OCO4)c1 (stereo not given) | -32.1% (active)
36 | CC(=O)CC/C=C(\C)[C@H](O)[C@H](C)C(=O)O[C@H]1C[C@H](C)C=C2C=C[C@@]3(C)O[C@@H](O)CC(=O)[C@]3(C)[C@H]21 | -21.3% (active)
37 | COc1ccc(F)c(F)c1C(=O)c1cnc(NC2CCN(S(C)(=O)=O)CC2)nc1N | -32.2% (active)
38 | Nc1ccn(C2OC(F)(CO)C(O)C2F)c(=O)n1 (stereo not given) | 12.2% (inactive)
39 | O=C1OC(c2ccc(-c3ccccc3)cc2)=C/C1=C/c1c(Cl)cccc1Cl | 77.8% (inactive)
40 | Cc1ccccc1NC(=O)N/C(N)=N/c1nc2ccccc2s1 | -23.2% (active)
